TDP1 block – blocks human tyrosyl-DNA phosphodiesterase 1 | 0.28% of 350,000 active | Potency, µM (series often up to 130 µM), without a hit: at the top dose activity change, negative = inhibition, usual class: inhibitors | recombinant TDP1, AlphaScreen DNA substrate cleavage; further: nearly all actives have a fitted effect of over 40% in size
Target sequence (Q9NUW8 whole entry, looked up): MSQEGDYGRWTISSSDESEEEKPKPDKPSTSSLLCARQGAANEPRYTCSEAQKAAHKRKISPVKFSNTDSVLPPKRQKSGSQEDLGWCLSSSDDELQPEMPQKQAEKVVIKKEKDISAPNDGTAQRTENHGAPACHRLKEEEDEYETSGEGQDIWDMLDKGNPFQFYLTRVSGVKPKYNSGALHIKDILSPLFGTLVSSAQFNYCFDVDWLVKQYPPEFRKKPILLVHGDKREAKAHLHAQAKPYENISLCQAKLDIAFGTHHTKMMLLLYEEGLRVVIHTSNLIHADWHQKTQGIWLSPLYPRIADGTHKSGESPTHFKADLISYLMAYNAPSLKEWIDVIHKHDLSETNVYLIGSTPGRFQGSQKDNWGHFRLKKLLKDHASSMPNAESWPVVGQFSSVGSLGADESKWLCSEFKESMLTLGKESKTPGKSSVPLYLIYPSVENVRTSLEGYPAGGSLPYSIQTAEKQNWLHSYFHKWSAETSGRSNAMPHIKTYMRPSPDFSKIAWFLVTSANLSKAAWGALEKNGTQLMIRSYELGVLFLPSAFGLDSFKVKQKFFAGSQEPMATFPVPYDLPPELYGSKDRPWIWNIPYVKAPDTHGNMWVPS
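Compounds were preincubated with Tdp1 (1 nM final) for 15 min at room temperature before substrate (15 nM final) started a 5 min reaction; beads (10 ug/ml final) were then added for 10 min before AlphaScreen detection.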
BLM helicase inh – blocks DNA unwinding by human BLM helicase | recombinant BLM DNA unwinding, fluorescence dequenching | AID 2528 | P54132 | 0.2% of 350,000 active | Potency, µM (top dose mostly 56.1 µM), without a hit: at the highest dose activity change, negative = inhibition, actives largely listed as inhibitors;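 further: plate controls were vehicle for no effect and no enzyme for full effect; nearly all actives have a fitted effect of over 35% in size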
FEN1 inh – human FEN1 inhibition | Recombinant FEN1 flap cleavage, fluorescence, 15 min | Potency, µM (titrated, usually from 114 µM), inactives show at the highest dose activity change, negative = inhibition, hits mostly inhibitors | 0.35% of 390,000 active | P39748; further: nearly all actives have a fitted effect of over 65% in size
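FEN1 at 10 nM, compound pretreatment for 15 min (room temperature), 50 nM final substrate to initiate; endpoint reads at 0 and 15 min; DMSO-only plates used as vehicle background.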
APE1 inh – APE1 (human) endonuclease inhibition. recombinant APE1, TAMRA/BHQ-2 abasic DNA cleavage fluorescence. Potency, µM (series often up to 65.8 µM), inactives show at the top dose activity change, negative = inhibition, usual class: inhibitors. 0.35% of 350,000 active;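 further: plate controls were vehicle for no effect and reference inhibitor for full effect; nearly all actives have a fitted effect of over 55% in size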
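Endonuclease cleavage of a quenched abasic-site DNA duplex (50 nM) by APE1 (0.75 nM) was tracked by TAMRA dequenching. Compounds were preincubated with enzyme 15 min at room temperature; data normalized to buffer-only and DMSO wells plus NSC13755 control.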
RECQ1 inh-1 – RECQ1 (human) helicase inhibition; 0.54% of 240,000 active; P46063; Potency, µM (titrated, usually from 57.3 µM), for the others: top-dose activity, negative = inhibition, usual class: inhibitors; AID 2549; RECQ1 DNA unwinding, red fluorescence kinetic read;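 further: plate controls were vehicle for no effect and no enzyme for full effect; nearly all actives have a fitted effect of over 30% in size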
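RECQ1T1 50 nM; forked duplex (20 bp + 30-nt ss tails) 200 nM, ATP 2 mM final; pH 8.0, 2 mM MgCl2, 2.5 ug/ml poly(dI-dC); 15 min compound preincubation; discontinuous kinetic read over 2 h at RT.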
RECQ1 conf – confirmation of human RECQ1 helicase inhibitors; shares compounds with RECQ1 inh-1; RECQ1 helicase DNA unwinding, fluorescence; Potency, µM (top dose mostly 229 µM), inactives show at the top dose activity change, negative = inhibition, hits mostly inhibitors; 28% of 610 active; further: nearly all actives have a fitted effect of over 45% in size
RECQ1 ADP FP – counter-screen for RECQ1 inhibitors: ADP displacement; 27% of 530 active; ADP fluorescence polarization displacement counterscreen; shares compounds with RECQ1 inh-1; Potency, µM (doses to about 228 µM), inactives show at the highest dose activity change, negative = inhibition, usual class: inhibitors; further: nearly all actives have a fitted effect of over 45% in size
RECQ1 inh-2 – blocks human RECQ1 DNA unwinding; shares compounds with RECQ1 inh-1; recombinant RECQ1 DNA unwinding, red fluorescence; Potency, µM (top dose mostly 119 µM), without a hit: at the highest dose activity, negative = inhibition, most hits filed as inhibitors; 15% of 1,100 active; further: nearly all actives have a fitted effect of over 50% in size
Active calls of the source: *; i = inactive; ? = inconclusive; nt = not tested or not shown; [ ] = dose if it differs, or a comment. Most compounds without a hit are left out; they make up all but 0.92% or so of the library. The call rests on the fitted dose curve; in most records, active means well fitted curve in the direction sought with a large enough effect; inconclusive means small, poorly fitted or top-dose-only effect, or another doubt; inactive means no such curve, though single readings can be large; an effect the other way counts as inactive or inconclusive. Unless noted, on the % scale 0 is the no-effect control and ±100 the full control effect; potency means the concentration at half of the fitted maximal effect.

SMILES	TDP1 block	BLM helicase inh	FEN1 inh	APE1 inh	RECQ1 inh-1	RECQ1 inh-2	others
O=C(CN1CCN(S(=O)(=O)c2ccc(F)cc2)CC1)c1ccc(O)c(O)c1	5.4%	1.9%	-3.3%	3.98µM*	39.8µM*	-10.9%
COc1ccc(-c2nc(CSc3nc4ncccc4[nH]3)c(C)o2)cc1OC	3.7%	2.7%	-3.6%	nt	nt	nt
O=c1c2c3c(sc2[nH]c(=S)n1Cc1ccco1)CCC3	?	-29.8%	?	?	12.6µM*	nt	RECQ1 conf=44.7µM*;RECQ1 ADP FP=?
O=S(=O)(Nc1cc(O)cc2cccnc12)c1ccc(Cl)s1	23.2%	?	nt	0.6%	-7.8%	nt
C/C(=N/NC(=O)CSCc1ccc(Cl)cc1)c1cccc(NC(=O)c2ccccc2)c1	7.5%	-3.8%	-12.9%	?	i	nt
COCCNC(=O)C(=O)N/N=C/c1cccs1	3.6%	-4.9%	?	-4.0%	-2.8%	nt
COc1ccc(-c2nn(-c3ccccc3)cc2/C=C/C(=O)O)cc1[N+](=O)[O-]	8.4%	10.2%	7.5%	-8.5%	?	-4.8%
COc1ccc2cc(C)c3nnc(SCC(=O)Nc4cc(OC)c(OC)cc4C(=O)O)n3c2c1	0.6%	-1.4%	-13.2%	1.1%	-2.5%	nt	RECQ1 conf=21.2%;RECQ1 ADP FP=-7.7%
CCCN1C(=O)/C(=C/c2ccc(C)o2)SC1=Nc1ccc(OCC)cc1	8.8%	-6.3%	-3.1%	-0.1%	1.4%	nt
O=S(=O)(c1ccc2c(c1)OCCO2)N1CCN(S(=O)(=O)c2ccc3c(c2)OCCO3)CC1	-0.3%	nt	nt	-4.4%	nt	nt
COc1ccc(S(=O)(=O)N2CCN(CC(=O)c3ccc(O)c(O)c3)CC2)cc1	-0.1%	-2.1%	-11.1%	36.6%	nt	nt
C=CCN1C(=O)CS/C1=C(\C#N)S(=O)(=O)c1ccc(C)cc1	10.9%	-9.8%	-12.4%	-4.8%	20µM*	?
C/C(=N\NC(=O)CSCc1ccc([N+](=O)[O-])cc1)c1cccc(Br)c1	7.9%	-0.8%	-4.9%	11.2%	1µM*	nt	RECQ1 conf=-4.2%[114 µM]
O=C(NC(Cc1ccccc1)C(=O)O)c1ccc(S(=O)(=O)N2CCCCC2)cc1 (configuration not stated)	-0.7%	2.5%	-0.3%	2.9%	-4.4%	nt	RECQ1 conf=11.6%;RECQ1 ADP FP=?
Cc1noc(C)c1-c1nccc(N(C)C)n1	nt	0.3%	nt	-5.9%	-13.5%	nt
C(#Cc1ccccc1)C[N+]1(CC#Cc2ccccc2)CCCC1	0.6%	4.1%	1.1%	-1.6%	-3.0%	nt
O=C(O)c1ccc2c(c1)C(=O)N(c1cccc(C(=O)/C=C/c3ccccc3)c1)C2=O	-1.2%	-11.0%	?	23.0%	6.31µM*	?	RECQ1 conf=?;RECQ1 ADP FP=2.9%[91.9 µM]
COc1cc(/C=C2\SC(=S)N(NC(=O)c3ccc(O)cc3)C2=O)ccc1O	nt	-13.4%	?	-15.8%	nt	nt
Cc1nc2ccc(C(=O)Nc3cccc([N+](=O)[O-])c3)cc2s1	-9.6%	-1.8%	-5.9%	-9.4%	?	-5.9%
COc1ccc2nc(NC(=O)C3CCCN(S(=O)(=O)c4cccc5nsnc45)C3)sc2c1 (configuration not stated)	7.9%	-7.2%	-1.3%	-7.9%	-20.9%	nt	RECQ1 conf=-10.5%;RECQ1 ADP FP=24.1%
C(=C1c2ccccc2Oc2ccccc21)c1ccccc1	nt	nt	-6.2%	nt	nt	nt
COc1ccc(C)cc1NC(=O)COC(=O)Cc1ccc(-c2ccccc2)cc1	0.0%	-12.4%	-19.2%	0.9%	?	-6.9%
COCCn1c(C)cc(C(=O)COC(=O)c2ccc(NC(=O)CC#N)cc2)c1C	0.0%	-16.1%	-6.4%	7.7%	31.6µM*	-11.4%
CC(=O)OCON[N+]([O-])=NC1CCCCC1	12.1%	3.8%	-18.9%	2.5%	10.7%	nt
CC1(C)OC(=O)C2(Cc3cc([N+](=O)[O-])ccc3N3CCCCC32)C(=O)O1 (configuration not stated)	nt	nt	12.4%	nt	nt	nt
SMILES	TDP1 block	BLM helicase inh	FEN1 inh	APE1 inh	RECQ1 inh-1	RECQ1 inh-2	others
Cc1ccc(CNC(=O)c2ccc(-n3c(C)cc4c3CCCC4)cc2)cc1	1.2%	-7.8%	-8.5%	nt	nt	nt
COc1ccc(CCN2CC(C(=O)NC3CCCCC3)CC2=O)cc1OC (configuration not stated)	nt	-19.8%	7.5%	?	39.8µM*	?
O=C(CCN1C(=O)/C(=C/c2ccc(Cl)cc2)SC1=S)Nc1ccc(C(=O)O)cc1	nt	-1.4%	-2.8%	?	nt	nt
CCNc1nc(C#N)nc(N2CCOCC2)n1	0.4%	nt	13.5%	nt	nt	nt
Cc1[nH]c2ccccc2c1C(c1c[nH]c2ccccc12)c1c(C)[nH]c2ccccc12	nt	nt	0.5%	nt	nt	nt
CC(C)(C)c1ccc(S(=O)(=O)/N=C2\C=C(NS(=O)(=O)c3ccccc3)C(=O)c3ccccc32)cc1	10.9%	-17.7%	?	15.8%	nt	nt
Cc1ccc(NC(=O)CSc2nc(N)c3c4c(sc3n2)CSC(C)(C)C4)cc1	5.6%	-9.2%	-0.9%	-3.0%	-9.6%	nt
COC(=O)CCCC1=CC2=CC(=O)C(C)(OC(=O)c3cccs3)C(=O)C2=CO1 (configuration not stated)	-3.7%	-9.8%	nt	?	?	?
Cc1ccccc1N=C/C=C1\N(C)c2ccccc2C1(C)C	11.4%	4.9%	2.7%	?	?	-8.7%
CC1(C)CC(=O)C(N=Nc2cc(C(F)(F)F)ccc2Cl)=C(O)C1	6.0%	-2.0%	12.1%	1.4%	0.9%	nt
Cc1cccc(C(=O)Nc2ccc(N3CCN(c4ccc(F)cc4)CC3)c(C(=O)O)c2)c1	-14.2%	-0.4%	-2.7%	nt	nt	nt
COc1ccc(C)cc1S(=O)(=O)Nc1ccncc1	-2.5%	-6.0%	1.7%	24.0%	20µM*	-6.7%
COc1ccc(-c2nnc3n2N=C(c2ccccc2OC)CS3)c(OC)c1	8.5%	5.2%	nt	7.1%	i	nt

Bioassay records (PubChem)
